# Compound activity as filed in PubChem BioAssay.
# D3 antag: qHTS of D3 Dopamine Receptor Antagonist: qHTS; D(3) dopamine receptor (Homo sapiens), P35462; D3R cells, DiscoveRx beta-arrestin luminescence, antagonist mode; hits give low values; max response, negative = inhibition, %; 360,000 tested, 2.5% active; AID 652054, 2013; in the data active = max response below about -50%
#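 Cells expressing the human receptor were seeded at 1500 cells/well, incubated overnight at 37 degrees C in 5% CO2, then exposed to library compounds with dopamine controls for 90 minutes at 37 degrees C before luminescent detection.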
# D1 PAM: Potentiators of Human D1 Dopamine Receptor: qHTS; potentiation, % at 10 µM; 360,000 tested, 0.036% active; HEK293 TREx D1 cells, calcium flux, dopamine EC20 potentiation; D(1A) dopamine receptor (Homo sapiens), P21728; AID 504651, 2011; in the data active = potentiation above about 30%
# Target sequence (P21728 whole entry, looked up): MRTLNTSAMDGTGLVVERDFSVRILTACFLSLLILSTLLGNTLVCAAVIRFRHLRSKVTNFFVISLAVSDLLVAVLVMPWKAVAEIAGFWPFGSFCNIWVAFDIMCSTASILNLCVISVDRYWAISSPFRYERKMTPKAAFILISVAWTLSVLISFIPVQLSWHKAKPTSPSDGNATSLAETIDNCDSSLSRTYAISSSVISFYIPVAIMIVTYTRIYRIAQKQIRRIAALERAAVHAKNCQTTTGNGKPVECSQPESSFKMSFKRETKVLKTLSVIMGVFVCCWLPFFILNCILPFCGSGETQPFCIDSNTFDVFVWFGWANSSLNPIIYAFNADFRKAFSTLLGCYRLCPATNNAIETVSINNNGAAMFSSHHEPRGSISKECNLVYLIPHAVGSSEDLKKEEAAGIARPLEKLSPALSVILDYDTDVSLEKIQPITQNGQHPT
# D3 ag: qHTS of D3 Dopamine Receptor Agonist: qHTS; D3R DiscoveRx beta-arrestin cells, luminescence, 90 min; AID 652048, 2013; D(3) dopamine receptor (Homo sapiens), P35462; max activation, %; 410,000 tested, 0.58% active; in the data active = max activation above about 30%
#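 Cells at 1500/well, incubated overnight, then treated with pinned compounds (dopamine as control) for 90 min at 37 degrees C. DiscoveRx reagent added for 30 - 60 minutes at room temperature; luminescence read.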
# D1 ag: Allosteric Agonists of the Human D1 Dopamine Receptor: qHTS. AID 504660, 2011. D(1A) dopamine receptor (Homo sapiens), P21728. 360,000 tested, 1% active. HEK293 T-REx D1 cells, calcium flux, agonist mode. activation, % at 2 µM; in the data active = activation above about 30%
#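 Inducible HEK293 T-REx D1 cells, force-coupled to calcium signalling, were plated at 4000 cells/well with tetracycline and held overnight at 30 C. After no-wash calcium dye loading, compound-evoked calcium rise over 180 s flagged agonists.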
# D1 antagonist: Antagonist of Human D 1 Dopamine Receptor: qHTS | 360,000 tested, 3.2% active | HEK293 TREx D1 cells, calcium flux, dopamine EC80; hits give low values | D(1A) dopamine receptor (Homo sapiens), P21728 | activity change, negative = inhibition, % at 10 µM; in the data active = activity change below about -30%
#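 Cells carrying a force-coupled, tetracycline-inducible human D1 receptor report calcium flux. Each well gets a 10 s baseline, compound with 180 s monitoring, then an EC80 dopamine stimulus with a second 180 s kinetic read.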
# A number is an active result; - = inactive; ? = inconclusive; . = no result shown; ! = not active in a repeat. Hits are enriched below; roughly 6% of the tested compounds scored in any of these assays.
SMILES,D3 antag,D1 PAM,D3 ag,D1 ag,D1 antagonist
Cc1ccc(S(=O)(=O)NNc2ccccc2)cc1,-,-,-,-,-
CC1CC(C)CN(CCCSc2ccccc2)C1 (centres undefined),-51,-,-,-,-
COC(=O)c1ccc(NC(=O)CC2C(=O)N(c3ccc(C)cc3)C(=O)N2Cc2ccc(OC)cc2)cc1 (centres undefined),.,-,-,-,-
O=C(NNC(=O)c1ccc(Cl)c(Cl)c1)c1cccnc1,-,-,-,-,-74
COc1cc(/C=C/c2ccc3c(Br)cc(Br)c(O)c3n2)ccc1O,-91,-,-,-,-
C(=C\c1ccccc1)/CN1CCN(C(c2nnnn2-c2ccc3c(c2)OCCO3)C2CC2)CC1 (centres undefined),?,.,40.9,.,.
O=[N+]([O-])c1ccc(O)c(C=Nc2ccc3c(c2)OCCO3)c1,-,-,-,-,-
CC(C)(C)OC(=O)N(Cc1ccccc1)Cc1ccc(OCc2cccc(NC(=O)C3CC3)c2)cc1,-,.,65.0,.,.
COc1ccc(NC(=O)c2ccco2)cc1NC(=O)c1ccc(OC(C)C)cc1,.,-,-,-,-
CCN(CC)c1nc(NN)nc(Nc2ccc(C)c(Cl)c2)n1,-79.4,.,-,.,.
O=C1C(Cl)=C(N2CCCC2)C(=O)N1c1ccc(F)cc1,-,-,-,-,-32.6
CCOc1ccc(NC(=O)c2ccc3c(c2)CCN3S(=O)(=O)CC)cc1,.,-,-,-,-
NC(=O)CC(NC(=O)Cc1cccc2ccccc12)c1ccc(NCc2ccccc2)c([N+](=O)[O-])c1 (centres undefined),-50.8,-,-,-,-31.1
O=C(O)c1ccc(N2CCCCCC2)c(N2C(=O)c3ccccc3C2=O)c1,?,-,-,-,-
COc1ccccc1CNC(=O)Cn1c(=O)oc2cc(S(=O)(=O)N3CCC(C)CC3)ccc21,.,-,-,-,-
COc1cccc(NC(=O)c2sc3nc(C)c(C(=O)Nc4ccc(C)cc4C)c(-c4ccccc4Cl)c3c2N)c1,.,-,-,-,-31
O=C1Nc2ccccc2/C1=N/c1sc2c(c1C(=O)NCCc1ccccc1)CCCC2,-90,-,-,-,-
COC(=O)c1cc(COc2ccc3oc(C)c(C(=O)OC)c3c2)c(C)o1,-,-,76.0,-,-
Cc1ccc(C)c(Nc2cc(C(=O)NC3CCCCC3)c3ccccc3n2)c1,.,-,-,-,-
Cc1ccccc1NC(=O)/C=C/c1cccs1,-,-,-,-,-
CCS(=O)(=O)N1CC(=O)N(c2ccc(C)c(C)c2)C(C)(C(=O)NC2CCCCC2)C1 (centres undefined),.,-,-,-,-
O=C(c1ccc2c(c1)OCCO2)N(Cc1cccnc1)c1nc2c(F)cc(F)cc2s1,.,-,-,-,-
O=C(CSc1ncc2c(n1)-c1ccccc1N(Cc1ccc(Cl)cc1)S2(=O)=O)c1ccc(Cl)cc1,.,-,-,-,-
CC1=C(C(=O)OCC(Cl)(Cl)Cl)N2C(=O)C(NC(=O)Cc3ccccc3)C2SC1 (centres undefined),-,-,-,-,-34
COc1ccc(C2NC(=O)N(C)C3=C2C(=O)N(c2cccc(C(=O)O)c2)C3)cc1 (centres undefined),.,-,-,-,-
SMILES,D3 antag,D1 PAM,D3 ag,D1 ag,D1 antagonist
CCOc1ccc(NC(=O)CSc2nc(-c3ccccc3)c3cc(OCC)ccc3n2)cc1,.,-,-,-,-
Cc1ccccc1NC(=O)CSc1nc2c(oc3ccccc32)c(=O)n1-c1ccccc1F,.,-,-,-,-
Cc1cc2c(s1)c1cnn(Cc3cc(F)cc(F)c3)c(=O)c1n2C,.,-,.,-,-
Cc1ccc(NC(=O)CN2CCN(C(=O)c3ccco3)CC2)cc1S(=O)(=O)N(C)C,-,.,51,.,.
Nc1nc(N)c2cc(Sc3ccc(Cl)cc3)ccc2n1,-,.,-,.,.
Cc1cc2c(s1)c1cnn(Cc3cc(F)c(F)c(F)c3F)c(=O)c1n2C,.,-,.,-,-
CN(C)CC/C=C1/c2cc(F)ccc2Sc2ccc(Cl)cc21,-84.3,.,-,.,.
COc1ccc(-c2cc(C(=O)NCCc3ccc(OC)c(OC)c3)c3ccccc3n2)cc1,.,-,-,-,-
O=C(NC1CCN(Cc2ccc(Cl)cc2Cl)CC1)c1ccccc1,-78,-,-,-,-76
O=C(CSc1nc2ccccc2o1)Nc1ccc(N2CCOCC2)cc1,-,-,-,-,-44.0
Cc1ccc(S(=O)(=O)NCC(=O)OCCOc2cccc(Cl)c2)cc1,-,40,-,-,-
COc1ccccc1NC(=O)C(OC(=O)CNC(=O)c1ccccc1)c1ccccc1 (centres undefined),.,-,.,-,-
COc1ccc2c(c1)CC(C(=O)Nc1ccc(Br)c(C)c1)CO2 (centres undefined),.,-,-,-,-
CCc1cc2c(=O)c(-c3cnn(-c4ccccc4)c3)c(C)oc2c(CN2CCCCC2)c1O,-,-,37,-,-
COCCNC(=O)C1CCC(=O)N1S(=O)(=O)c1ccc(C)cc1 (centres undefined),-,-,-,-,-
C=C[C@@](C)(O)CC[C@@H]1[C@@]2(C)CCCC(C)(C)[C@@H]2CC[C@@]1(C)O,-,-,-,49,-
COc1ccc(S(=O)(=O)N(CC(=O)NCCSc2ccccc2)c2ccc(Cl)cc2)cc1,.,-,-,36,-
CC(C)NC(=O)/C(C#N)=C\c1ccc(N(C)C)o1,-,-,-,-,-
CCSc1nc2c(c(=O)[nH]c(=O)n2C)n1CC(O)COc1ccc(Cl)cc1 (centres undefined),.,-,-,-,-
CS(=O)(=O)c1ccc2nc(NC(=O)c3ccccc3Cl)sc2c1,-,-,-,-,-
CC(C)(C)OC(=O)NCCc1nnc(S(=O)(=O)Cc2ccc(Cl)cc2Cl)o1,-71,-,-,-,-
O=C1N(Cc2ccccc2Cl)c2ccccc2C1(O)c1c[nH]c2ccccc12 (centres undefined),.,-,-,-,-
CC(C)(C)NC(=O)C(c1ccncc1)N(Cc1cccs1)C(=O)Cn1nnc(-c2ccc(F)cc2)n1 (centres undefined),-,-,-,-,-33
Cc1cc(C)cc(-n2ccnc(NCc3ccc(F)cc3)c2=O)c1,.,-,-,-,-
Cc1ccc(NC(=S)NNC(=S)Nc2ccc(C)cc2)cc1,-,.,-,.,.
O=C(Nc1ccc2c(c1)N(C1CCCC1)C(=O)c1ccccc1S2)c1ccc(F)cc1,.,-,-,-,-
